# Experimental data taken from PubChem BioAssay (NCI).
# The panel holds about 79,000 compounds, 15% with a hit somewhere; the sample as a whole holds those more often. Unmarked numbers belong to inactive results. Active and inactive are the calls of the source. No stated cut-off is given here; in the data, active means growth inhibition above about 70%; inactive means the rest.
# Experiments:
# [1] = NCI Yeast Anticancer Drug Screen. Data for the rad50 strain (AID 155);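 further: 0% = growth of vehicle-only cultures of the same strain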; settings: S. cerevisiae rad50 strain growth inhibition, stronger effect = higher value
# How it was run: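 A DNA repair-deficient yeast mutant serves as the test organism; compound-induced growth inhibition is calculated against vehicle-treated cells.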
# [2] = NCI Yeast Anticancer Drug Screen. Data for the mec2-1 strain (AID 157); settings: S. cerevisiae mec2-1 strain, stronger effect = higher value
# How it was run: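 Using mec2-1 yeast: add compound, measure growth, express inhibition versus vehicle-treated cultures.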
# [3] = NCI Yeast Anticancer Drug Screen. Data for the sgs1 mgt1 strain (AID 161);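 further: 0% = growth of cultures given vehicle only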; settings: S. cerevisiae sgs1 mgt1 strain, stronger effect = higher value
# How it was run: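 Percent growth inhibition was derived by comparing compound-exposed mutant yeast with vehicle-exposed cultures. The strain carries alterations in DNA damage repair.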
# [4] = NCI Yeast Anticancer Drug Screen. Data for the cln2 rad14 strain (AID 165);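 further: 0% = growth equal to vehicle treated cultures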; settings: S. cerevisiae cln2 rad14 strain, stronger effect = higher value
# How it was run: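 Yeast strain cln2 rad14, bearing defects in cell cycle control and DNA repair, serves as the test system; values reflect growth inhibition compared with vehicle.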
# [5] = NCI Yeast Anticancer Drug Screen. Data for the bub3 strain (AID 167); settings: S. cerevisiae bub3 mutant strain, stronger effect = higher value
# How it was run: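 Inhibition values come from growth of compound-treated mutant yeast normalised to vehicle-treated controls.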
# [6] = NCI Yeast Anticancer Drug Screen. Data for the mlh1 rad18 strain (AID 175); settings: S. cerevisiae mlh1 rad18 strain growth inhibition, stronger effect = higher value
# How it was run: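 Steps: expose repair-defective yeast to compound; measure growth; express inhibition against vehicle-treated controls.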
# [7] = at 5.0 µM (retest, dose inferred, filed as 0.5)
# [8] = at 50.0 µM (retest, dose inferred, filed as 5.0)
Compound,"growth inhibition [1, 7]","growth inhibition [1, 8]",growth inhibition ([1]; at 50.0 µM),"growth inhibition [2, 7]","growth inhibition [2, 8]",growth inhibition ([2]; at 50.0 µM),"growth inhibition [3, 7]","growth inhibition [3, 8]",growth inhibition ([3]; at 50.0 µM),"growth inhibition [4, 7]","growth inhibition [4, 8]",growth inhibition ([4]; at 50.0 µM),"growth inhibition [5, 7]","growth inhibition [5, 8]",growth inhibition ([5]; at 50.0 µM),"growth inhibition [6, 7]","growth inhibition [6, 8]",growth inhibition ([6]; at 50.0 µM)
CC(=O)c1c(C)n(C)c2c1nnc1ccccc12,53%,81% (active),92.3% (active),17%,50%,36.9%,6%,-2%,22%,9%,31%,59.4%,11%,48%,27.1%,19%,56%,68.4%
CCCCCCCCCCCCCCNCc1ccccc1,99% (active),97% (active),98.8% (active),99% (active),98% (active),98.5% (active),99% (active),97% (active),98.2% (active),99% (active),97% (active),97.5% (active),99% (active),97% (active),98.6% (active),99% (active),97% (active),97.5% (active)
O=C(O)[C@@H]1CCCC[C@@H]1C(=O)N(C1CCCCC1)C1CCCCC1,-4%,79% (active),45.1%,-15%,86% (active),14%,8%,73% (active),59%,-7%,96% (active),28.6%,-5%,96% (active),9.45%,-39%,89% (active),0.5%
COc1cccc(C2c3cc4c(cc3OC(Nc3ccccc3)C2C)OCO4)c1O (stereo not given),-8%,97% (active),77.5% (active),-8%,95% (active),55.1%,1%,97% (active),94.8% (active),4%,97% (active),89.7% (active),-19%,96% (active),53.1%,0%,97% (active),96.5% (active)
CCN(CC)CCNc1nc(N)c2nc(-c3ccccc3)c(-c3ccccc3)nc2n1,-4%,51%,95.3% (active),-3%,22%,15.5%,-4%,36%,90.5% (active),-1%,5%,27.6%,-22%,36%,61.7%,-5%,56%,85.8% (active)
CCCCCCC(C)c1ccccc1O (stereo not given) (tested in a mixture with another compound),25%,96% (active),92.2% (active),24%,100% (active),94% (active),25%,100% (active),94% (active),25%,100% (active),93.6% (active),37%,99% (active),93% (active),38%,99% (active),92.2% (active)
COc1ccc(OC)c(C(Cc2ccnc3ccccc23)Cc2ccnc3ccccc23)c1,1%,97% (active),99% (active),-14%,97% (active),99.2% (active),3%,99% (active),99% (active),1%,99% (active),98.6% (active),10%,98% (active),98.8% (active),-3%,97% (active),98.8% (active)
N#C/C(=C\c1c(Cl)cccc1Cl)c1nc2ccccc2[nH]1,38%,97% (active),87.7% (active),22%,99% (active),90.2% (active),33%,99% (active),90.6% (active),23%,98% (active),88.9% (active),35%,98% (active),91.5% (active),42%,98% (active),88.8% (active)
Oc1ccc(CNCc2ccccc2)c2cccnc12,20%,98% (active),98.4% (active),4%,97% (active),97% (active),0%,98% (active),96.2% (active),-26%,96% (active),94.6% (active),-5%,99% (active),98.1% (active),4%,99% (active),98.2% (active)
O=c1ccccn1CCc1cccc2cc(O)ccc12,-3%,-1%,12.9%,-2%,4%,9.25%,-3%,-3%,10.6%,-1%,-12%,-12.3%,0%,4%,71% (active),-3%,3%,23.2%
